Results: PubChem BioAssay AID651995 (Sanford-Burnham Center for Chemical Genomics, 2013)
Hit rate of the full screen: of about 2,500 compounds, about 480 (19%) were called active. This is one part of a sample in which actives are shown more often than they occur.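 How the source made its calls: active means mean inhibition above about 25% (limit read from the data); inactive means the rest.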

experiment: inhibitors of Wnt3a-driven luciferase in Wnt-LIGHT cells – cell-based, luminescence, single concentration, counter-screen for Gli-SUFU antagonist project, confirmation (AID 651995); settings: Wnt3a-driven luciferase reporter, at 6.25 µM, hits give high values

| Structure (SMILES) | inhibition |
| --- | --- |
| CCOc1cccc(=NC2CCCCC2)c2c(C)[nH]c(C)c12 | 26.5% (active) |
